Screening data as filed in PubChem BioAssay.
aSyn 5UTR act – Activators via SNCA 5'UTR binding, MLPCN; alpha-synuclein 5'UTR reporter, activators screen; activity score, % (tested at 7.5 µM), hits read low; actives 7.1% (n = 300,000); AID 1814, 2009; in the data active means activity score below about -60%
An asterisk follows results filed as active. Not all results are given here.

SMILES	aSyn 5UTR act
CCN(CC)c1ccc(/C=N/N=C(N)N)c(O)c1	86.9
O=C1COc2ccc(C(=O)/C=C/c3ccccc3)cc2N1	-113.5*
CC(=O)NC(=S)Nc1ccc(-c2nc3ccc(C)cc3s2)cc1	-271.7*
Fc1c(F)c(C(F)(F)F)c(F)c(F)c1N/N=C\c1cccs1	-73.5*
CCCCn1c(=O)[nH]c(=O)c2c1nc(Cn1ncc(Cl)c(Cl)c1=O)n2CCC	-106.0*
CCN(CC)C(=O)c1sc(NC(=O)c2ccc3c(c2)OCO3)c(C(N)=O)c1C	-105.0*
N#Cc1ccccc1NC(=O)CSc1nccn1CCc1ccccc1	-149.4*
Cc1cc(C(=O)COc2ncnc3sccc23)c(C)n1C	-124.6*
c1ccc2nc(-c3ccc4c(c3)OCO4)ccc2c1	-81.4*
O=C(N/N=C/c1cn(-c2cccs2)nc1-c1ccccc1)c1ccc(O)cc1	-64.8*
CC1CN(c2ccc([N+](=O)[O-])c(NCCOc3ccc(Cl)cc3)c2)CC(C)N1 (configuration not stated)	104.2
O=C(N/N=C/c1ccco1)c1cc(-c2ccc3ccccc3c2)n[nH]1	-75.0*
COc1ccc(-c2nc(-c3cccc(C)c3)nc(N3CCN(C)CC3)c2C#N)cc1	58.9
CCOC(=O)/C=C/COc1ccccc1[N+](=O)[O-]	-69.8*
Cc1ccc(NC(=O)c2cc3cccc([N+](=O)[O-])c3[nH]2)cc1	-110.4*
COc1cccc(NC(=O)CN(C)C(=O)C2CCN(C(=O)c3ccccc3C)CC2)c1	-96.8*
NC(=NCCCCCCN=C(N)/N=C(\N)Nc1ccc(Cl)cc1)/N=C(\N)Nc1ccc(Cl)cc1	96.1
COc1ccc(NC(=O)c2cccc(OC(F)F)c2)cc1Cl	-196.7*
C#CC(C)(C)NC(=O)c1ccc(-c2ccccc2F)cc1	-89.1*
O=C(Nc1nc2ccc([N+](=O)[O-])cc2s1)c1ccco1	-74.1*
Oc1c(C=NCc2ccccc2)sc2ccccc12	-103.4*
Cc1ccccc1-c1nnc(-c2cccs2)o1	-115.9*
CN(C)CCNc1nc2sc3c(c2c(=O)n1CCc1ccccc1)CCCCC3	-87.1*
O=[N+]([O-])c1ccc2nc(/C=C/c3ccc(Cl)cc3)[nH]c2c1	-150.7*
Cc1[nH]c2ccc(C(=O)NC3CCC(C)CC3)cc2c1C (configuration not stated)	-147.6*
SMILES	aSyn 5UTR act
COc1ccc2nc(NC(=O)c3cccs3)sc2c1	-78.3*
Cc1cccc(NC(=O)CSc2nnc(-c3n[nH]c4ccccc34)o2)c1	-180.0*
CCc1nnc(NC(=O)Nc2ccccc2OC)s1	-69.8*
O=C(Nc1ccc(NC(=O)C23CC4CC(CC(C4)C2)C3)cn1)c1ccco1	-144.1*
COc1cc2c(cc1NC(=O)C(C)OC(=O)c1ccc(S(=O)(=O)Nc3ccccc3Cl)cc1)oc1ccccc12 (configuration not stated)	-115.5*
CN(C)Cc1c(-c2ccc(Cl)cc2)nc2ccccn12	-151.0*
Fc1ccccc1CSc1nnc(-c2cccnc2)o1	-68.8*
O=C(COc1ccccc1Br)NCc1ccccn1	-70.7*
Cc1ccc(CNC(=O)Cc2cccs2)cc1	-69.7*
O=[N+]([O-])c1ccc(NC(=S)N/C(=N/CS(=O)(=O)c2ccccc2)c2ccccc2)cc1	-92.1*
Cc1ccc(O)c(-c2cc(-c3ccccc3[N+](=O)[O-])[nH]n2)c1	-94.8*
Oc1c(Br)cc(/C=N/Nc2nncc3ccccc23)cc1Br	-108.6*
COc1ccc(NC(=O)Nc2cccc(C)n2)cc1	-201.2*
COc1ccc(O)c(/C=N/N2CCCCC2)c1	-149.8*
CC(C)c1ccc(NC(=S)N2CCCC2)cc1	-86.4*
CN(C)C(=O)c1cc(C(=O)c2ccc(F)cc2F)c[nH]1	-72.4*
Clc1ccc2c(N/N=C/c3cccnc3)ccnc2c1	-81.2*
CC(=O)Nc1ccc(Nc2nc(-c3c(C)nc4ccccn34)cs2)cc1	86.6
O=C(CCl)Nc1ccccc1Sc1ccc(Cl)cc1	92.6
COc1ccc(Cc2nc(-c3ccccn3)no2)cc1	-120.4*
CC(C)(C)c1ccc(C(=O)Nc2cccnc2)cc1	-91.0*
COc1ccc(CCN2CC(C(=O)NCCc3ccccc3)CC2=O)cc1OC (configuration not stated)	-97.3*
CN(C(=O)c1ccncc1)c1nnc(-c2ccccn2)s1	-65.7*
CSc1ccc(NC(=O)NCc2ccccc2)cc1	-151.9*
CCc1c(C)sc(NC(=O)c2ccco2)c1C#N	-103.9*
SMILES	aSyn 5UTR act
O=C(Nc1ncc(Cc2ccc(SC(F)F)cc2)s1)c1ccccc1	67.7
Cc1ccccc1Cn1cc(NC(=O)c2nc3ncccn3n2)cn1	-94.7*
COc1ccc2c(c1)[nH]c1c(=O)n(Cc3ccco3)cnc12	-65.4*
Cc1cccc(C(=O)O/N=C(\N)c2ccc(Cl)cc2)c1	-107.7*
COc1ccccc1N1CCN(c2nc(C)nc3c2oc2ccccc23)CC1	89.5
O=[N+]([O-])c1nn(-c2ccc3c(c2)OCCO3)n(O)c1=NC1CCCCC1	-64.5*
Cc1nc(-c2cc(-c3ccc(Cl)cc3)no2)cs1	-137.0*
COc1cccc(OCc2cc(C(=O)N(C)Cc3nc(C)cs3)no2)c1	-112.5*
O=C(N/N=C/c1ccc(OCC(=O)N2CCCCC2)cc1)c1ccccc1O	-74.1*
COC(=O)c1ccccc1NC(=O)c1ccc2c(c1)CC(C)O2 (configuration not stated)	-64.9*
Cc1cccc(C=Nc2ccccc2C(N)=O)c1	-69.8*
Cc1ccc(NC(=O)c2c(O)c3ccccc3n(C)c2=O)nc1	-97.8*
COc1ccc(-c2nnc(SCc3ccccc3F)o2)cc1OC	-66.2*
CC(C)c1ccc2[nH]c3c(c2c1)[C@@H]1CCN2C(=O)CCC[C@H](C3)[C@H]12	-92.6*
COc1cc(NC2CCCCC2O)c2nc(-c3ccc(Cl)cc3)ccc2c1 (configuration not stated)	-93.8*
O=C(Nc1ccc(F)cc1)c1ccc2ncsc2c1	-176.3*
O=C(Nc1nnc(Cc2ccccc2)s1)Nc1ccccc1F	-103.4*
COc1ccc(C(=O)NC(=S)NC(C)(C)C)cc1Br	-157.7*
Cc1cc(O)c(NC(=O)c2cc([N+](=O)[O-])ccc2Cl)cc1C	-106.4*
CCc1nnc(NC(=O)c2ccc3ccccc3n2)s1	-196.4*
CCOC(=O)c1cc(-c2ccccc2)sc1N	-94.1*
CC(=O)c1c(C)nc(Nc2nc3ccccc3s2)nc1C	-82.8*
CN(C)/C=N/C(=S)Nc1ccc(Cl)cc1Cl	-107.5*
CCCN1CCC(=O)N([C@H](CSc2ccccc2)CC(C)C)CC1	-99.7*
Cc1cccc(-n2c(N)cc(=O)[nH]c2=S)c1	-214.5*
SMILES	aSyn 5UTR act
CCNC(=O)NC(=O)COc1ccccc1C#N	-89.3*
Cc1ccc(/C=N/Nc2ccc(C(=O)O)cc2)s1	75.7
Cc1[nH]n(C(N)=S)c(=O)c1N=Nc1ccc2ccccc2c1	-146.7*
Cc1ccc(C(=O)Nc2ncc([N+](=O)[O-])s2)cc1	68.9
O=C(Nc1ncc([N+](=O)[O-])s1)c1cccs1	-106.1*
CCN(CC)Cc1c(O)ccc2cc(-c3nc4ccccc4n3C)c(=O)oc12	-73.8*
COc1cccc2[nH]c(=O)c(-c3ccccc3)cc12	-136.4*
COc1ccc(C(=O)Nc2ccccc2C(=O)Nc2ccccn2)cc1	-104.4*
Cc1cccc2c1ncc1c(=O)n(-c3ccccc3)[nH]c12	-145.9*
COc1cccc(C(=O)Nc2cc3c(cc2Cl)OCCCO3)c1	-130.2*
Cc1ccc(CNC(=O)Nc2ccc(Cl)cc2)cc1	-98.7*
S=C1SCN(Cc2cccnc2)CN1Cc1cccnc1	-86.4*
COc1ccc(CN=C2NN=C(c3ccccc3)CS2)cc1	-113.9*
COc1ccccc1NC(=O)Nc1ccc(CC#N)cc1	-115.4*
CCCCCCc1ccc(N2C[C@H](C)[C@@H](CC(=O)NCc3ccccc3)C2=O)cc1	-82.2*
COc1cccc(NC(=O)C(=O)NCCc2ccc(F)cc2)c1	-109.2*
